Only some compounds are listed: those with a hit (about 3% of all), similar ones and a draw of the others.
SENP6 block – SENP6 protease inhibitors, primary screen, biochemical, luminescence, uHTS; 1.8% of 330,000 active; Recombinant SENP6 catalytic domain, aminoluciferin luminescence; inhibition, % at 10 µM; Sentrin-specific protease 6 (Homo sapiens), Q9GZR1;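 active means inhibition above about 50% at the single tested dose, limit read from the data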
C8 TRAIL sens – viability loss with TRAIL in NB7+C8 cells, primary screen, TRAIL sensitizer project, cell-based, ATPlite luminescence; inhibition (viability loss, TRAIL sensitization), % at 10 µM; 1% of 360,000 active; AID 624354, 2012;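 active means compounds causing at least 50% loss of cell viability in the single-dose screen, relative to plate controls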
SENP8 block-1 – SENP8 protease inhibitors, primary screen, biochemical, luminescence. Sentrin-specific protease 8 (Homo sapiens), Q96LD8. purified SENP8, Z-RLRGG-aminoluciferin cleavage. inhibition, % at 10 µM. 1.2% of 330,000 active. AID 2540, 2010; in the data active means inhibition above about 50%
Target sequence (Q96LD8 whole entry, looked up): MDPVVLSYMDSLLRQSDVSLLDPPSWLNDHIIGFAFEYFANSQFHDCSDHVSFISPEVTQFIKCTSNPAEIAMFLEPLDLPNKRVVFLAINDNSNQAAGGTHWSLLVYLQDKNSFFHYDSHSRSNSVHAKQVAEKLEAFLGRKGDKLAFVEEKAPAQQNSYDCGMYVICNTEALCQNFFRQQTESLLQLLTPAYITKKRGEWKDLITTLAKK
SENP8 block-2 – human SENP8 protease inhibitors, primary screen, biochemical, fluorescence, Nedd8 protein substrate, uHTS. recombinant SENP8. inhibition, % at 20 µM. 0.64% of 360,000 active. AID 602440, 2012; in the data active means inhibition mostly above about 40%, no sharp cut-off; inactive means mostly below about 27%
SENP7 block – SENP7 protease inhibitors, primary screen, biochemical, luminescence, uHTS | recombinant SENP7, Z-RLRGG-aminoluciferin luminescence, 40 min | Sentrin-specific protease 7 (Homo sapiens), Q9BQF6 | inhibition, % at 5 µM | 1.5% of 330,000 active;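 active means inhibition above about 50% at the single test dose, limit read from the data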
PPC-1+TRAIL kill – compounds killing PPC-1 cancer cells with TRAIL present, primary screen, TRAIL potentiator project, ATPLite luminescence, uHTS | PPC-1 cells + TRAIL, ATPLite viability luminescence | cell killing (% activity), % at 4 µM or 5 µM | 0.41% of 220,000 active | AID 1443, 2008;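 active means cell killing above 50% in the first pass at 4 µM, then a duplicate retest at 5 µM averaging 50% or more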
SENP8 conf – SENP8 protease inhibitors, retest, confirmation, biochemical, luminescence, single concentration. shares compounds with SENP7 block. Recombinant SENP8, Z-RLRGG-aminoluciferin luminescence, 60 min. inhibition, % at 12.5 µM. 40% of 6,200 active;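 active means mean inhibition across replicates above about 50%, limit read from the data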
SENP6 conf – SENP6 protease inhibitors, confirmation, biochemical, luminescence, single concentration; recombinant SENP6, Z-RLRGG-aminoluciferin luminescence; shares compounds with SENP7 block; inhibition, % at 12.5 µM; 58% of 6,200 active
SENP7 conf – SENP7 protease inhibitors, retest, confirmation, biochemical, luminescence, single concentration | shares compounds with SENP7 block | recombinant SENP7, Z-RLRGG-aminoluciferin luminescence, 40 min | inhibition, % at 12.5 µM | 69% of 6,200 active | AID 488917, 2010
Casp3 select – caspase-3 protease inhibitors, confirmation, selectivity assay for SENP inhibitor project, biochemical, single concentration. shares compounds with SENP7 block. purified caspase-3, Z-DEVD-aminoluciferin luminescence, 60 min. inhibition, % at 12.5 µM. 60% of 6,200 active. AID 488918, 2010;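 active means mean inhibition above about 50%, limit read from the data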
Target sequence (P42574 28-227 limits assumed): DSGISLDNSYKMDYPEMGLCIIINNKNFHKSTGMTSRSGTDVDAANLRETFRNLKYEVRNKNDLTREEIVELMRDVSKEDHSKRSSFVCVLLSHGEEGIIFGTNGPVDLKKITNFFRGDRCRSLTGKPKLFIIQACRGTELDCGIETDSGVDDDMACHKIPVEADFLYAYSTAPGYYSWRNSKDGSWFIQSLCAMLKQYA
SENP luc ctr – counter-screen for SENP inhibitors: luminescence interference. shares compounds with SENP7 block. Pre-incubated SENP8/Z-RLRGG-aminoluciferin, luciferase luminescence interference. inhibition, % at 12.5 µM. 39% of 6,200 active;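 active means mean inhibition above about 50% when retested at one dose, limit read from the data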
Hits are given with their value.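 How the source made its calls, unless noted: active means mean inhibition above about 50% in the one-dose retest (limit read from the data); inactive means the rest.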

What do the screens show for `Brc1ccccc1-n1nnc(-c2nccs2)n1`?
SENP6 block: 61.3; C8 TRAIL sens: inactive; SENP8 block-1: 54.6; SENP8 block-2: inactive; SENP7 block: 55.7; PPC-1+TRAIL kill: inactive; SENP8 conf: inactive; SENP6 conf: inactive; SENP7 conf: 78.9; Casp3 select: 66.2; SENP luc ctr: 65.4

How did CCCCSc1ncc(C(=O)OCC)c(N)n1 do in these assays?
SENP6 block: inactive; C8 TRAIL sens: inactive; SENP8 block-1: inactive; SENP8 block-2: inactive; SENP7 block: inactive; PPC-1+TRAIL kill: inactive

What do the screens show for `O=c1cc(-c2ccc(O)cc2)oc2ccc3ccccc3c12`?
SENP6 block: 97.4; C8 TRAIL sens: 89.6; SENP8 block-1: 98.0; SENP8 block-2: inactive; SENP7 block: 98.8; SENP8 conf: 96.8; SENP6 conf: 100.0; SENP7 conf: 103.0; Casp3 select: 98.6; SENP luc ctr: 82.9

Results for O=C(Nc1cc(Cl)ccc1N1CCOCC1)c1ccc(Br)o1 ?
SENP6 block: inactive; C8 TRAIL sens: inactive; SENP8 block-1: inactive; SENP8 block-2: inactive; SENP7 block: inactive

Results for CCc1ccccc1NC(=O)Nc1cccc(F)c1 ?
SENP6 block: inactive; C8 TRAIL sens: inactive; SENP8 block-1: inactive; SENP8 block-2: inactive; SENP7 block: inactive; PPC-1+TRAIL kill: inactive

What do the screens show for `O=C(CCNC(=O)N1CC(=O)Nc2ccccc21)NCc1cccc(C(F)(F)F)c1`?
C8 TRAIL sens: inactive; SENP8 block-2: inactive

What do the screens show for `CS(=O)(=O)c1cccc(C(=O)Nc2cccc(-c3nc4ccccc4[nH]3)c2)c1`?
SENP6 block: 96; C8 TRAIL sens: inactive; SENP8 block-1: 91; SENP8 block-2: inactive; SENP7 block: 96; SENP8 conf: 96; SENP6 conf: 97; SENP7 conf: 102; Casp3 select: inactive; SENP luc ctr: 96

Results for CCOC(=O)c1sc(NC(=O)c2ccc(C)s2)cc1C ?
SENP6 block: inactive; C8 TRAIL sens: inactive; SENP8 block-1: inactive; SENP8 block-2: inactive; SENP7 block: 73; PPC-1+TRAIL kill: inactive; SENP8 conf: inactive; SENP6 conf: inactive; SENP7 conf: 71; Casp3 select: inactive; SENP luc ctr: inactive

How did N#CCCN(C(=O)COC(=O)CCc1c[nH]c2ccccc12)c1ccccc1 do in these assays?
SENP6 block: inactive; C8 TRAIL sens: inactive; SENP8 block-1: inactive; SENP8 block-2: inactive; SENP7 block: inactive

What do the screens show for `CN(C)c1ccc(/C=C/C(=O)c2cccc(Br)c2)cc1`?
SENP6 block: 52.2; C8 TRAIL sens: inactive; SENP8 block-1: inactive; SENP8 block-2: inactive; SENP7 block: inactive; PPC-1+TRAIL kill: inactive; SENP8 conf: inactive; SENP6 conf: inactive; SENP7 conf: inactive; Casp3 select: inactive; SENP luc ctr: inactive

What do the screens show for `CCc1ccc(OCc2ccc(C(=O)O)o2)cc1`?
SENP6 block: 90; C8 TRAIL sens: inactive; SENP8 block-1: 90; SENP8 block-2: inactive; SENP7 block: 86; SENP8 conf: 95; SENP6 conf: 95; SENP7 conf: 100; Casp3 select: 52; SENP luc ctr: 94

Results for COc1ccc(N=CC2=C(O)c3ccccc3C2=O)cc1 ?
SENP6 block: 95; C8 TRAIL sens: 88; SENP8 block-1: 93; SENP8 block-2: 46; SENP7 block: 99; PPC-1+TRAIL kill: inactive; SENP8 conf: inactive; SENP6 conf: 67; SENP7 conf: inactive; Casp3 select: 89; SENP luc ctr: inactive

What do the screens show for `O=C(Nc1ccccc1)c1nc[nH]c1C(=O)NCCCCNC(=O)c1[nH]cnc1C(=O)Nc1ccccc1`?
SENP6 block: inactive; C8 TRAIL sens: inactive; SENP8 block-1: inactive; SENP8 block-2: inactive; SENP7 block: inactive

Results for O=C(c1cc(-c2ccc(F)cc2)on1)N1CCCCCC1 ?
SENP6 block: inactive; C8 TRAIL sens: inactive; SENP8 block-1: inactive; SENP8 block-2: inactive; SENP7 block: inactive

How did Cc1noc(C)c1C(=O)OCC(=O)NC(=O)c1ccc(C(C)(C)C)cc1 do in these assays?
C8 TRAIL sens: inactive; SENP8 block-2: inactive

How did Cc1ccc(/C=N/N=C/c2ccc(C)s2)s1 do in these assays?
SENP6 block: 77; C8 TRAIL sens: inactive; SENP8 block-1: inactive; SENP8 block-2: inactive; SENP7 block: 63; PPC-1+TRAIL kill: inactive; SENP8 conf: inactive; SENP6 conf: 60; SENP7 conf: 82; Casp3 select: inactive; SENP luc ctr: inactive

What do the screens show for `COc1ccc(NC(=O)c2ccc3c(c2)OCO3)cc1Cl`?
SENP6 block: 80; C8 TRAIL sens: inactive; SENP8 block-1: 83; SENP8 block-2: inactive; SENP7 block: 93; PPC-1+TRAIL kill: inactive; SENP8 conf: inactive; SENP6 conf: 88; SENP7 conf: 99; Casp3 select: 88; SENP luc ctr: inactive

What do the screens show for `CC1=NN(c2ccccc2)C(=O)/C1=C/C=C/C=C/N(C)C`?
SENP6 block: inactive; C8 TRAIL sens: inactive; SENP8 block-1: inactive; SENP8 block-2: inactive; SENP7 block: inactive

What do the screens show for `O=C(Nc1ccc(N2CCCCC2)cc1)c1ccc(F)cc1F`?
SENP6 block: 88.3; C8 TRAIL sens: inactive; SENP8 block-1: 77.1; SENP8 block-2: inactive; SENP7 block: 79.6; PPC-1+TRAIL kill: inactive; SENP8 conf: inactive; SENP6 conf: 77.3; SENP7 conf: 87.5; Casp3 select: 83.5; SENP luc ctr: inactive

From PubChem
